Laboratory results taken from ChEMBL document CHEMBL1157539, “Thousands of chemical starting points for antimalarial lead identification” (Nature, 2010).

Tested on: HepG2
Assay: GSK_TCMDC: Percent inhibition of human HepG2 cell line. Test compounds present at 10uM.
Type: functional

Point of comparison: CN(C(=O)Cc1ccc(Cl)c(Cl)c1)C1CCN(CCCCCNC(=O)/C=C/c2ccc(Cl)c(Cl)c2)CC1, Inhibition 87%. Against it:
- Cc1cc(Nc2ccc(C)c(Cl)c2)n2ncnc2n1 — lower, 6%
- O=C(/C=C/c1ccc(Cl)c(Cl)c1)NCCCCCN1CCC(NC(=O)Nc2cccc(Cl)c2)CC1 — lower, 52%
- CCOC(=O)c1cc(C(=O)NCCCCN2CCC(c3ccc(CC)cc3OCC)CC2)ccc1-c1ccc(C(F)(F)F)cc1 — lower, 74%
- NC(=O)COc1cccc2c1CCN(CCN1CCC(NC(=O)c3ccc(-c4ccc(Cl)cc4)cc3)CC1)C2 — lower, 44%
- Cc1cc(N(C)CCN(C)C)nc(Nc2ccc(Cl)cc2)n1 — lower, 0%
- Cc1cc(NC(=O)Nc2ccc(Oc3ccccc3)cc2)c2ccccc2n1 — lower, 2%
- COc1cc(NCC(C)CNCc2cn(Cc3ccccc3)c3ccccc23)nc2ccccc12 (centres undefined) — lower, 21%
- CN1CCN(c2cc(-c3ccncc3)nc(-c3cccnc3)n2)CC1 — lower, 13%
- COc1ccc(-c2cccc(NC(=O)c3cccc(C#N)c3)c2)cc1CN1CCN(C)CC1.O=C(O)C(F)(F)F — lower, 25%
- OCCN1CCN(C(=S)NC2CCCCC2)CC1 — lower, 49%
- CC1CCCCC1N(C)C1CCN(CCCNC(=O)C=Cc2cccc(C(F)(F)F)c2)CC1 (centres undefined) — lower, 47%
- O=C(Nc1cccc(-c2cccc(-c3nc4cc(F)ccc4[nH]3)c2)c1)Nc1ccc2c(c1)OCO2 — lower, 30%
- CCn1ncc2c(N3CCCC3=O)cc(C(=O)N[C@@H](Cc3ccccc3)[C@H](O)CNC(C)(C)c3cccc(C(F)(F)F)c3)cc21 — lower, 10%
